# About 83,000 compounds went through this panel and 20% of them were active in at least one assay; those are over-represented in the sample as a whole.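 How to read the values: 0–100, growth inhibition (40 = 60% inhibited); 0, no net growth; -100 to 0, cell death (-40 = 40% of starting cells died; -100 = all dead).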 Active and inactive are the calls of the source. The calls were made as follows: active = growth percent below 10; inactive = the rest.
# Test system: KM12 colon
# Test: NCI-60 one-dose screen, 48 h (100 = growth as untreated, 0 = no growth, -100 = all killed)
# Conditions: 10 µM unless noted
row,Structure (SMILES),growth
1,Cc1nn(-c2ccccc2)c2ncnc(N/N=C/c3cccc(O)c3)c12,29.3% (inactive)
2,C=C1CC[C@@H]2[C@]3(C)COC(c4ccccc4)O[C@@H]3CC[C@@]2(C)[C@@H]1C/C=C1/C(=O)OC[C@H]1O (stereo not given in full),86.1% (inactive)
3,CN(C)CCNC(=O)c1ccc(-c2nc3ccc4[nH]ncc4c3c3c2CCC3)cc1,4.08% (active)
4,Fc1ccc(-c2cc3nc(C(Cl)Cl)nc(-c4ccc(F)cc4)n3n2)cc1,-12.5% (active)
5,C=C(C=O)[C@@H]1CC[C@]2(C)[C@H](C(=O)C=C3[C@H]4C[C@](C)(C(=O)OC)CC[C@]4(C)CC[C@]32C)[C@@]1(C)CCC#N,3.36% (active)
6,CCc1ccc(SC2c3ccc(N(CC)CC)cc3Oc3nc(N)c(C#N)c(N)c32)cc1 (stereo not given),-57.9% (active)
7,CCOC(=O)C1=NNC(c2ccc(Cl)cc2)C1C(=O)N1C(=S)NC(=O)C1CC(C)C (stereo not given),101% (inactive)
8,C#CCn1cccc1CNc1ccc(OC)cc1,-72.6% (active)
9,NC(N)=Nc1ccc(Oc2cccc(NC(N)=Nc3ccc(Br)cc3)c2)cn1,66.5% (inactive)
10,CC1(C)CC[C@]2(CN)CC[C@]3(C)C(=CC[C@@H]4[C@@]5(C)CCCNC(C)(C)[C@@H]5CC[C@]43C)[C@H]2C1,101% (inactive)
11,O=C1C(c2ccccc2)=C(N2CCc3ccccc32)OC1(Cl)Cl,87.9% (inactive)
12,CC(=O)c1nnn(-c2c(C(=O)n3nc(C)cc3C)sc(=S)n2-c2ccccc2)c1C,104% (inactive)
13,COC(=O)C1(C)CCC[C@]2(C)[C@H]3C[C@H]4C(C(C)C)=C[C@]3(CC[C@@H]12)[C@H]1[C@@H]4[C@@H](OC(=O)c2ccco2)CC[C@@H]1OC(=O)c1ccco1 (stereo not given in full),105% (inactive)
14,CC(=O)N1C(=S)NC(=O)C1CC(C)C (stereo not given),101% (inactive)
15,C#Cc1ccc(C(=O)NCc2ccc(/C=C/C(=O)c3nccn3C)cc2)cc1,15.5% (inactive)
16,Cn1ccnc1C(=O)/C=C/c1ccc(NC(=O)c2ccc(F)cc2)cc1,24.8% (inactive)
17,O=C(O)c1ccc(-n2cc(CNc3cccc(Cl)c3)c(-c3ccc(F)cc3)n2)cc1,94.2% (inactive)
18,CCC1=Cc2cc(OC)ccc2OC12C=Cc1cc(OC)ccc1O2 (stereo not given),19.3% (inactive)

row,Structure (SMILES),growth
1,CCO/C=N/C1=C(C#N)C(c2ccc(OC)cc2)c2sc3c(C)cccc3c2O1 (stereo not given),19% (inactive)
2,COc1cccc(O)c1/C=C(/C)c1ccc2c(OC)cccc2[o+]1,101% (inactive)
3,C#CCNC1CCC(c2csc(C#C)n2)=C1C (stereo not given),19.1% (inactive)
4,CCO/C=N/C1=C(C#N)C(c2ccc(OC)cc2)c2sc3c(CC)cccc3c2O1 (stereo not given),18.9% (inactive)
5,C=CCn1c(SCC(=O)Nc2ccc(C(=O)/C=C/c3ccc(Cl)cc3)cc2)nnc1-c1c[nH]c2ccccc12,80.4% (inactive)
6,N#Cc1cccc(CN2CCC3=C(C2)C(=O)N(Cc2ccc(Cl)cc2)C2=NCCCN23)c1,38.8% (inactive)
7,CCN(CC)c1cn(-c2ccc(S(N)(=O)=O)cc2)nn1,102% (inactive)
8,CCCCCc1ccc(S(=O)(=O)Nc2cccc(-c3csc(NC(=O)CCCCCN4CCN(C)CC4)n3)c2)cc1,57.4% (inactive)
9,CCCCCc1ccc(S(=O)(=O)Nc2cc(-c3csc(NC(=O)CN4CCN(C)CC4)n3)ccc2OC)cc1,25.8% (inactive)
10,COc1ccccc1NCc1cccn1Cc1ccc(F)cc1,95.9% (inactive)
11,CC(=O)c1cc(C(=O)c2ccc(Br)cc2)n2cc(C)cc(C)c12,97.5% (inactive)
12,O=C1Nc2ccccc2/C1=C/c1ccc(COCC2CO2)n1-c1ccc(O)cc1 (stereo not given),17.8% (inactive)
13,C/C(=N\O)[C@H]1C[C@]23CC[C@]4(C)[C@H](CC[C@@H]5[C@@]6(C)CC/C(=N/O)C(C)(C)[C@@H]6CC[C@]54C)[C@H]2[C@H](C)C1(C)OC3,102% (inactive)
14,NC(N)=Nc1ccc(Oc2cccc(Oc3ccc(Cl)c(C(F)(F)F)c3)c2)cn1,-89.6% (active)
15,COc1ccc([C@@H]2c3[nH]c4ccccc4c3C[C@H]3C(=O)N(C4CCN(CC5CCCCC5)CC4)CC(=O)N23)c(OC)c1,82.3% (inactive)
16,COc1ccc(C2CC(c3ccc(Nc4nc(NCCO)nc(N5CCOCC5)n4)cc3)=Nc3c(N)nc(N)nc3N2)cc1 (stereo not given),89% (inactive)
17,Cc1ccc2c(c1)Oc1nc(N)c(C#N)c(N)c1C2Sc1ccc(F)cc1 (stereo not given),-91.4% (active)

# From PubChem BioAssay (NCI)
